# In PubChem BioAssay AID624101 (Broad Institute, 2012):
# About 120 (0.17%) of roughly 70,000 compounds were called active. The sample as a whole holds a higher share of actives than the screen did. A number with no mark means an inactive call. Cut-off read from the data, not from the text of the source: active = inhibition above about 34%; inconclusive = no clear call, values can overlap the other calls; inactive = below about 11%.
# Target: Isocitrate dehydrogenase [NADP] cytoplasmic (Homo sapiens) (UniProt O75874)
# Test: PubChem AID 624101;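 note: 0% = DMSO and 100% = no enzyme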
# Settings: IDH1 R132H reductase, diaphorase/resazurin fluorescence, 60 min; at 10 µM; hits give high values
# Sequence of Isocitrate dehydrogenase [NADP] cytoplasmic (Homo sapiens) (O75874 whole entry R132H): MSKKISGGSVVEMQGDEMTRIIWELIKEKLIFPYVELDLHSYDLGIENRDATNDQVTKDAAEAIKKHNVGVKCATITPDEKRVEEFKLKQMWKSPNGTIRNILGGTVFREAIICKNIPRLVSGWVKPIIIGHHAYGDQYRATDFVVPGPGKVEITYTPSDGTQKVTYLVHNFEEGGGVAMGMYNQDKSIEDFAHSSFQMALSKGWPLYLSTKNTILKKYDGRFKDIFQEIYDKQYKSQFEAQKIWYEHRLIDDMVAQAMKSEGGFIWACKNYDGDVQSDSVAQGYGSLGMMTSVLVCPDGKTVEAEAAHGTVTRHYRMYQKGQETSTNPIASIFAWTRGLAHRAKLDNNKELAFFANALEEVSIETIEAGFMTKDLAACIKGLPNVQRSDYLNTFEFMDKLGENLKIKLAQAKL
row,SMILES,inhibition [%]
1,COc1ccc(-c2cnc3c(c2)C(=O)N([C@@H](C)CO)C[C@@H](C)[C@H](CN(C)C(=O)C2CCCCC2)O3)cc1,-0.366
2,COc1ccc(CNC(=O)C[C@@H]2CC[C@H](NC(=O)c3cccc(F)c3)[C@H](CO)O2)cc1,0.0345
3,CO[C@H]1CN(C)C(=O)c2cc(NC(=O)c3ccccc3)ccc2OC[C@H](C)NC[C@H]1C,0.304
4,CO[C@@H](CN(C)C(=O)c1cnccn1)[C@H](C)CN([C@H](C)CO)S(=O)(=O)c1ccc(C)cc1,0.027
5,O=C(C[C@@H]1CC[C@H](NC(=O)CN2CCOCC2)[C@@H](CO)O1)NCCc1ccccc1,0.1
6,O=C(C[C@@H]1C=C[C@@H](NC(=O)c2ccccc2)[C@H](CO)O1)NCCc1ccncc1,0.0765
7,CO[C@H]1CN(C)C(=O)c2ccc(NC(=O)C3CC3)cc2OC[C@@H](C)N(C(=O)c2ccccn2)C[C@@H]1C,0.315
8,O=C(NCC[C@H]1CC[C@H](NC(=O)C2CC2)[C@@H](CO)O1)c1ccc(F)cc1,0.372
9,CCC(=O)Nc1ccc2c(c1)OC[C@@H](C)N(CC1CC1)C[C@H](C)[C@H](OC)CN(C)C2=O,0.102
10,CO[C@@H]1CN(C)C(=O)c2ccc(NS(=O)(=O)c3cccc(Cl)c3)cc2OC[C@H](C)NC[C@H]1C,-0.827
11,CCCNC(=O)C[C@H]1C[C@@H]2c3cc(NC(=O)C4CCOCC4)ccc3O[C@@H]2[C@H](CO)O1,0.074
12,CO[C@H]1CN(C)C(=O)c2cc(NS(=O)(=O)c3ccc(C)cc3)ccc2OC[C@H](C)NC[C@H]1C,0.218
13,CC(C)NC(=O)N[C@H]1CC[C@H](CC(=O)NC2Cc3ccccc3C2)O[C@H]1CO,0.112
14,CCCC(=O)Nc1ccc2c(c1)C(=O)N(C)C[C@H](OC)[C@@H](C)CN(C(C)=O)[C@H](C)CO2,0.373
15,CO[C@@H]1CN(C)C(=O)c2ccc(NC(=O)C3CCCC3)cc2OC[C@H](C)NC[C@@H]1C,-0.326
16,C[C@@H]1CN([C@@H](C)CO)S(=O)(=O)c2ccc(C#CCC3CCCC3)cc2O[C@H]1CN(C)Cc1ccc(C(=O)O)cc1,0.74
17,CCCC(=O)Nc1ccc2c(c1)OC[C@H](C)N(S(=O)(=O)c1cn(C)cn1)C[C@@H](C)[C@H](OC)CN(C)C2=O,-0.504
18,O=C(C[C@@H]1C[C@@H]2c3cc(NS(=O)(=O)c4ccc(F)cc4)ccc3O[C@@H]2[C@H](CO)O1)N1CCCCC1,0.296
19,CCCC(=O)Nc1ccc2c(c1)OC[C@H](C)N(CCC(F)(F)F)C[C@@H](C)[C@H](OC)CN(C)C2=O,-0.114
20,C[C@@H]1CN([C@@H](C)CO)S(=O)(=O)c2ccc(C#Cc3ccncc3)cc2O[C@@H]1CN(C)S(=O)(=O)c1ccccc1,-0.653
21,O=C(C[C@@H]1C[C@H]2c3cc(NC(=O)Nc4ccccc4F)ccc3O[C@H]2[C@@H](CO)O1)NC1CCCCC1,-0.261

row,SMILES,inhibition [%]
1,COc1ccccc1-c1cnc2c(c1)C(=O)N([C@@H](C)CO)C[C@H](C)[C@@H](CN(C)C(C)=O)O2,-1.01
2,Cc1ccc(S(=O)(=O)N[C@H]2C=C[C@@H](CC(=O)NCCc3ccncc3)O[C@@H]2CO)cc1,-0.308
3,CO[C@H]1CC[C@@H]2CCOc3c(C#N)cccc3C(=O)N(C)CCCC(=O)N(C)C[C@@H]1O2,-0.199
4,O=C(N[C@@H]1CC[C@H](CCn2cc(C3CC3)nn2)O[C@H]1CO)c1cccnc1,0.0945
5,C[C@@H]1CCCCO[C@@H](CN(C)C(=O)Nc2ccc(C(F)(F)F)cc2)[C@H](C)CN([C@H](C)CO)C(=O)c2cc(NC(=O)C3CCCCC3)ccc2O1,1.02
6,C[C@@H]1CN([C@H](C)CO)S(=O)(=O)c2ccc(C3=CCCC3)cc2O[C@H]1CN(C)C(=O)c1ccccc1,1.4
7,Cc1ccc(S(=O)(=O)NCC[C@H]2CC[C@@H](NS(=O)(=O)c3ccccc3Cl)[C@H](CO)O2)cc1,0.263
8,O=C(N[C@H]1CC[C@@H](CCNS(=O)(=O)c2ccccc2)O[C@H]1CO)c1cccnc1,-0.222
9,O=C(N[C@@H]1CC[C@@H](CCNS(=O)(=O)c2ccccc2Cl)O[C@@H]1CO)c1ccccc1,-0.485
10,C/C=C/c1ccc2c(c1)O[C@@H](CN(C)C(=O)Cc1ccccc1)[C@H](C)CN([C@@H](C)CO)S2(=O)=O,0.0005
11,C[C@@H]1CN([C@H](C)CO)C(=O)c2cc(C#CC3CC3)cnc2O[C@@H]1CN(C)Cc1cccc(C(=O)O)c1,-0.167
12,CO[C@@H]1CN(C)C(=O)c2ccc(NC(=O)Nc3ccccc3)cc2OC[C@@H](C)N(C(=O)Nc2c(C)noc2C)C[C@@H]1C,-0.183
13,CCCC#Cc1ccc2c(c1)O[C@@H](CN(C)CCC)[C@@H](C)CN([C@H](C)CO)S2(=O)=O,-0.176
14,C[C@H](O)C#Cc1ccc2c(c1)O[C@H](CN(C)Cc1ccccn1)[C@H](C)CN([C@H](C)CO)S2(=O)=O,1.79
15,Cc1ccc(S(=O)(=O)N[C@H]2CC[C@H](CC(=O)O)O[C@H]2CO)cc1,-0.244
16,O=C(Nc1cccc(Cl)c1)N[C@H]1CC[C@H](CCNC(=O)C2CCOCC2)O[C@H]1CO,0.082
17,CN(C)CCCNC(=O)C[C@@H]1C=C[C@H](NC(=O)Cc2cccnc2)[C@H](CO)O1,0.394
18,CO[C@H]1CN(C)C(=O)c2ccc(NS(=O)(=O)c3cn(C)cn3)cc2OC[C@H](C)N(C)C[C@H]1C,-0.0025
19,CO[C@@H]1CN(C)C(=O)c2cc(NC(=O)c3ccccc3F)ccc2OC[C@H](C)NC[C@@H]1C,0.217
20,COc1ccc(NC(=O)N[C@H]2CC[C@H](CCn3cc(-c4ccccc4F)nn3)O[C@H]2CO)cc1,-0.29
